This passage reports growth results from PubChem BioAssay (NCI).

Common to all, as to assay: NCI-60 one-dose screen, 48 h (100 = growth as untreated, 0 = no growth, -100 = all killed)
What all share (conditions): 10 µM unless noted

The test system of assay [1] is SR leukemia.
For assay [2], the system named is RPMI-8226 leukemia.
Assay [3] has as its system OVCAR-8 ovarian.
In assay [4] the test system is OVCAR-5 ovarian.
Assay [5] has as its system OVCAR-4 ovarian.
Assay [6] relates to SK-OV-3 ovarian.
In assay [7] the test system is IGROV1 ovarian.
Assay [8] concerns OVCAR-3 ovarian.
The test system of assay [9] is HS 578T breast.
For assay [10], the system named is NCI/ADR-RES ovarian.
Assay [11] concerns T-47D breast.
For assay [12], the system named is BT-549 breast.
The subject of assay [13] is MDA-MB-435 melanoma.
The subject of assay [14] is SW-620 colon.
The subject of assay [15] is MCF7 breast.
Assay [16] has as its system HCT-116 colon.
Assay [17] concerns HCC-2998 colon.
In assay [18] the test system is KM12 colon.
Assay [19] relates to MDA-MB-468 breast.

Compounds without any hit were thinned out: in the full panel of roughly 83,000, 20% have a hit.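 Growth was measured after 48 h exposure to one concentration of compound in 96-well plates. Values under 10 count as active.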 A number with no mark means an inactive call. Calls of active or inactive are those of the source.

For `O=C1NC(=S)/C(=C/c2cn(-c3ccccc3)nc2-c2ccccc2)S1`, the growth in [1] is 83.4%; in assay [2] it was 5.49% (active); in assay [3], 31.7%; in assay [4], 47.9%; in [5], 25.4%; in assay [6], 35.5%. Besides, the growth is 29.1% in assay [7]; 36.7% in assay [8]; 8.03% (active) in assay [9]; 18.6% in [10]; 0.334% (active) in [11]; -9.85% (active) in assay [12]. In addition, the growth in assay [13] is 24.6%; in assay [14] it was 39.3%; in assay [15], 3.28% (active); in assay [16] it was 18.6%; in assay [17], 29.2%; in [18] it was 19.4%. In addition, the growth in [19] was 22.3%.
As for `CCOC(=O)/C(F)=C/C1CC1CCc1ccc(OCC)cc1` (stereo not drawn), the growth in [1] was 78.6%; in [2], 99.3%; in assay [3], 101%; in assay [4], 108%; in [5] it was 94.8%; in assay [6] it was 75.3%. Moreover, the growth is 92.5% in assay [7]; 103% in assay [8]; 94.5% in assay [9]; 101% in assay [10]; 74.7% in [11]; 106% in assay [12]. In addition, the growth in [13] was 99%; in [14], 92%; in assay [15], 85.7%; in [16] it was 93.7%; in [17] it was 90.5%; in [18] it was 83.9%. Also, the growth in [19] is 71.6%.
Turning to `COC(=O)c1c(C(=O)OC)c2ccc3c4ccccc4ccc3n2c1C(=O)OC`, the growth in assay [1] was 94.6%; in [2], 104%; in [3] it was 107%; in assay [4], 106%; in assay [5], 100%; in [6], 109%. Moreover, the growth was 114% in assay [7]; 75.8% in assay [8]; 92.7% in [9]; 112% in assay [10]; 93.7% in assay [11]; 113% in assay [12]. Also, the growth in assay [13] is 98.7%; in assay [14] it was 111%; in assay [15], 85.4%; in assay [16] it was 97.7%; in assay [17] it was 107%; in [18] it was 103%. Moreover, the growth in assay [19] was 89.6%.
For `Cn1cc(-c2cc(N)n3nc(-c4c[nH]c5ccccc45)cc3n2)c2cc(Cl)ccc21`, the growth in assay [1] was 20%; in [2] it was -7.08% (active); in assay [3], -63.7% (active); in assay [4], -65.9% (active); in assay [5], -29.3% (active); in assay [6] it was -61.4% (active). The growth was -65.5% (active) in assay [7]; -52.5% (active) in [8]; -21.2% (active) in assay [9]; -12.8% (active) in [10]; -77.5% (active) in assay [11]; -3.57% (active) in assay [12]. Also, the growth in [13] was -51.7% (active); in assay [14] it was -84.9% (active); in assay [15], -70.3% (active); in [16], -73.4% (active); in [17] it was -80% (active); in [18], -70.5% (active). In addition, in assay [19], the growth is -83.2% (active).
With `CN1CCc2c(sc3ncnc(N/N=C/c4cccc(Cl)c4Cl)c23)C1`, the growth in assay [1] was 8.87% (active); in assay [2] it was -16% (active); in assay [3], -38.6% (active); in assay [4] it was 88%; in [5], -24.8% (active); in assay [6], 90.6%. In addition, the growth in [7] is 10.6%; in assay [8], 25.1%; in assay [9], 38.2%; in assay [10], 49.4%; in [11] it was -6.02% (active); in assay [12], 63.3%. For the same compound, the growth in assay [13] is 39.3%; in assay [14], -36.9% (active); in [15], -39.1% (active); in [16], -82.8% (active); in assay [17], 6.03% (active); in assay [18] it was 88%. In addition, the growth in assay [19] was 33.2%.
As to `COc1ccc(C(=O)c2c(N)c(C#N)cn2-c2ccc([N+](=O)[O-])cc2)cc1`, the growth in [1] was 94.5%; in assay [2], 108%; in [3], 88.5%; in [4], 107%; in [5] it was 101%; in assay [6] it was 93.9%. The growth is 109% in assay [7]; 122% in assay [8]; 95.2% in assay [9]; 98.2% in assay [10]; 90.1% in assay [11]; 113% in assay [12]. Further, the growth in assay [13] was 81.1%; in [14], 105%; in assay [15], 95.1%; in [16], 106%; in [17] it was 101%; in assay [18], 105%. The growth in assay [19] was 109%.
As for `N#CC1=C(c2ccco2)Nc2c(c(-c3ccccc3)nn2-c2ccccc2)C12C(=O)Nc1ccc(Cl)cc12` (stereo not drawn), the growth in [1] is -2.37% (active); in assay [2], 49.8%; in assay [3] it was -29.1% (active); in assay [4] it was 53.5%; in assay [5] it was 9.94% (active); in [6] it was 55.3%. The growth is 39.2% in assay [7]; -27.2% (active) in [8]; -22.9% (active) in assay [9]; -3.42% (active) in assay [10]; 26.6% in assay [11]; 15.4% in assay [12]. Moreover, the growth in assay [13] was 53.7%; in [14], 15.9%; in assay [15], 21.3%; in [16] it was -73.1% (active); in assay [17], 64.8%; in assay [18], 52.1%. Moreover, the growth in assay [19] is 42.3%.
